Bioassay records (PubChem BioAssay)
Cycloheximide cs = Cycloheximide Counterscreen for Small Molecule Inhibitors of Shiga Toxin | cell reporter, cycloheximide protein synthesis inhibition counterscreen | max response, % | actives 12% (n = 300,000); in the data active means max response mostly above about 13%, no sharp cut-off; inactive means mostly below about 14%; further: read at 38.3 µM for the half of the compounds with a filed dose
FMDV antiviral = High Throughput Screening for Foot and Mouth Disease Virus Antivirals. AID 1159524, 2015. Potency, µM (series often up to 57.9 µM), hits mostly inhibitors. actives 1.2% (n = 410,000). FMDV antiviral cell-based qHTS; calls by dose curve; tested in HEK293T cells; further: read-out not given here; nearly all actives have a fitted effect of over 45% in size
Shiga inhibitor = A qHTS for Small Molecule Inhibitors of Shiga Toxin | inhibition, % at 38.7 µM | actives 9.2% (n = 290,000) | Vero cells, Shiga toxin protein synthesis inhibition reporter | AID 2315, 2010; in the data active means inhibition mostly above about 28%, no sharp cut-off; inactive means mostly below about 43%
Sm TGR block = qHTS Assay for the Inhibitors of Schistosoma Mansoni Peroxiredoxins. purified TGR, DTNB reduction, TNB absorbance 405 nm. actives 3% (n = 360,000). Potency, µM (top dose mostly 114 µM), usual class: inhibitors. AID 485364, 2010; active means well fitted inhibition curve with a large enough effect; inconclusive means small, poorly fitted or top-dose-only effect; inactive means no such curve, though single readings can be large or run the other way; further: nearly all actives have a fitted effect of over 60% in size
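Kinetic colorimetric format: TGR-catalysed, NADPH-driven DTNB reduction monitored via TNB absorbance. Enzyme dispensed at 20 nM; compound exposure 15 min at room temperature before reaction start.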
A number is an active result; i = inactive; ? = inconclusive; nt = not tested or not shown; + = active, no number; ! = a repeat was not active. The list is not random: actives were taken first. Their share in the collection is about 12%.

SMILES | Cycloheximide cs | FMDV antiviral | Shiga inhibitor | Sm TGR block
O=C(CNC(=O)c1ccco1)Nc1ccc(F)c(Cl)c1 | i | i | i | i
COc1cc(OC)c(NC(=O)N2CCc3c([nH]c4ccccc34)C2c2ccccc2F)cc1Cl (stereo not given) | nt | i | nt | i
Cc1cccc(-c2noc(CN(C(=O)COc3ccc(C(C)C)cc3)C(C)C)n2)c1 | nt | i | nt | ?
COc1cc(C(=O)Nc2nccs2)c(Br)c(OC)c1OC | i | i | i | i
O=C(Nc1cccnc1)OC1CCCCC1 | 19 | i | i | i
COc1cccc(OC)c1C(=O)Nc1nnc(-c2cccs2)s1 | i | i | i | i
COC(=O)c1cn(CCOc2ccccc2F)c2ccccc12 | 40 | i | 71 | i
O=C(CN1Cc2ccccc2OC(c2ccsc2)C1)NCc1ccc2c(c1)OCO2 (stereo not given) | nt | i | nt | nt
CCNC(=S)Nc1ccc(OCC)cc1 | i | i | i | i
NC[C@@H]1O[C@@H](O[C@H]2[C@H](O)[C@@H](O[C@@H]3O[C@@H](CO)[C@H](O)[C@@H](N)[C@@H]3O)[C@H](N)C[C@@H]2N)[C@@H](O)[C@H](O)[C@H]1O | i | nt | i | nt
CCCC/C=C1/CCC(CN(C)C)C1=O (stereo not given) | nt | 28µM | nt | nt
Oc1ccc(/C=N/NP(=S)(c2ccccc2)c2ccccc2)cc1O | i | i | i | i
CCc1ccccc1NC(=O)CC(c1ccc(F)cc1)N1Cc2ccccc2C1=O (stereo not given) | nt | i | nt | i
Cc1ccc(NC(=O)COC(=O)Cc2csc(-c3cccc(F)c3)n2)cc1C | i | i | i | i
Cc1ccc(-n2[nH]c(C)c(/C=N/Nc3ccc([N+](=O)[O-])cc3[N+](=O)[O-])c2=O)cc1 | i | 7.9µM | i | i
c1ccc2c(c1)oc1c(Nc3ccc4c(c3)OCCO4)ncnc12 | 54 | i | 69 | i
CCN1CCN(C(=S)NCCc2ccccc2)CC1 | 24 | i | 43 | i
O=C(CCS(=O)(=O)c1nc(-c2cccs2)cc(C(F)(F)F)n1)Nc1cccc(O)c1 | nt | 22µM | nt | 32µM
N#Cc1cnn2c(N)c(-c3ccc(Cl)cc3)cnc12 | i | i | i | i
CCN(CC)c1ccc(/C=N/Nc2nc(C)cc(C)n2)cc1 | i | i | i | i
COc1cc2c(cc1NC(=S)NC(=O)c1c(OC)cccc1OC)oc1ccccc12 | i | i | i | i
CC1CC(C)(C)NC(=S)N1CCCC(=O)Nc1ccc2c(c1)OCCO2 (stereo not given) | 42 | i | 116 | i
COc1ccc(Nc2nc(-c3sc(N)nc3C)cs2)cc1 | 25 | i | 56 | i
O=C(Cc1nnc(NC(=O)c2ccccc2)s1)N/N=C/c1cccc(O)c1 | 14 | i | i | i
CC(C)Cn1cc(NC(=O)NCc2ccccc2Cl)c2ccccc2c1=O | nt | i | nt | i
SMILES | Cycloheximide cs | FMDV antiviral | Shiga inhibitor | Sm TGR block
Cc1ccccc1NC(=O)C1CCN(C(=O)c2cnn(-c3ccccc3)c2-n2cccc2)CC1 | nt | i | nt | i
CC(=O)N1CCCc2cc(S(=O)(=O)N3CCCC(C(=O)N4CCN(c5cc(C)ccc5C)CC4)C3)ccc21 (stereo not given) | i | 28µM | i | i
COC(=O)c1cc2occc2n1Cc1ccc(F)cc1Cl | nt | i | nt | i
Cn1c(SCC(=O)c2ccccc2)nnc1-c1ccco1 | 41.4 | i | 62.6 | ?
CCOc1ccc(NC(=O)C/C(C)=N/NC(=O)c2cnccn2)cc1 | 22 | i | 32 | i
CC(=O)OCCCNc1cc(Sc2ccc(C)cc2)c2nonc2c1[N+](=O)[O-] | i | ? | i | 8.91µM
CCC(C)C(NC(N)=O)C(=O)Nc1ccc(OCc2ccccc2)cc1 (stereo not given) | 22.0 | i | 26.2 | i
COc1ccc(NC(=O)c2cnc3sc(N4CCOCC4)nn3c2=O)c(OC)c1 | nt | i | nt | i
Cn1c(SCC(=O)Nc2ccc(Cl)cc2F)nnc1-c1ccco1 | i | i | i | 35.5µM
CCn1c(=O)n(CC)c2cc(N3CCCCC3)c(NC(=O)Nc3ccccc3Cl)cc21 | nt | i | nt | i
Cc1ccc(-c2c(C)n3c4c(=O)n(C)c(=O)n(C)c4nc3n2CCO)cc1 | nt | 17.8µM | nt | i
CC(C)c1ccc(CNNC(=O)c2ccccc2)cc1 | 52 | i | 75 | i
COCC(=O)Nc1cc(C(=O)N2CCc3ccccc3C2)c2c(c1)nc(-c1ccncc1)n2C | nt | i | nt | nt
C=CCNC(=O)c1cc([N+](=O)[O-])cc2c(=O)[nH]c(Nc3ccc(Cl)c(Cl)c3)nc12 | nt | i | nt | nt
CCSc1nnc(NC(=O)C2CCCCC2)s1 | 25 | i | 62 | i
Cc1c(C(=O)N2CCCCCC2)c(S(=O)(=O)Nc2ccc(OC(F)(F)F)cc2)c(C)n1C | nt | i | nt | i
Cc1cc(C)cc(NC(=O)Nc2ccc(S(=O)(=O)Nc3cc(C)on3)cc2)c1 | i | i | i | i
O=[N+]([O-])c1ccccc1N/N=C/c1cccc(O)c1O | 30 | i | 115 | i
COc1ccc(-c2cc(C(=O)NC(C)c3ccccc3)c3cc(C(C)C)ccc3n2)cc1 (stereo not given) | nt | i | nt | i
CN1CCC(=C2c3ccccc3CC(=O)c3sccc32)CC1 | i | ? | i | 50.1µM!
O=C(NN=C1CCCCCCC1)c1ccc2ccccc2n1 | 17 | i | i | i
CCc1ccc(N(CC)C(=O)c2ccc3c(=O)n4c(nc3c2)CCCCC4)cc1 | nt | 40µM | nt | i
COc1ccc(Cn2c(CO)cnc2SCc2cccc(C)c2)cc1 | nt | i | nt | i
CC(=O)c1sc2nc(-c3ccco3)ccc2c1N | 32 | i | 76 | 0.89µM
Cc1oc(-c2cccc(Cl)c2)nc1CN1CCCC(C(=O)NCc2ccc(Cl)cc2)C1 (stereo not given) | nt | ? | nt | i
SMILES | Cycloheximide cs | FMDV antiviral | Shiga inhibitor | Sm TGR block
Cc1c(C(=O)NCc2ccccc2Cl)sc2ncnc(NCC3CCCO3)c12 (stereo not given) | nt | i | nt | nt
COc1cc(NC(=O)c2nc3cc(C)c(C)cc3n(C)c2=O)cc(OC)c1OC | nt | i | nt | i
CCOC(=O)c1c(C)[nH]c(CCC(=O)NCc2cccc(C)c2)c1C | nt | i | nt | i
O=C(Nc1nc(-c2ccc3c(c2)OCCO3)cs1)c1ccc(Br)o1 | nt | i | nt | nt
O=C(NCC(=O)N1CCN(Cc2ccccc2)CC1)c1ccc(Cl)cc1 | 17.6 | ? | i | i
CC(C)(C)OC(=O)N[C@@H](Cc1ccccc1)c1nnc(S(=O)(=O)Cc2cccc(F)c2)o1 | 21 | ? | i | 0.4µM
C/C(=N/NC(=O)c1ccc(Br)s1)c1ccncc1 | 16 | i | i | i
O=C(CCc1ccccc1)NCCSCc1c(F)cccc1Cl | 23 | i | i | i
Nc1ccccc1C#CC(=O)c1ccccc1 | i | ? | i | 0.501µM
c1ccc2c3c([nH]c2c1)CCNC3 | i | i | i | i
Cc1ccccc1OCC(=O)NCC(c1ccc(Cl)cc1)N1CCCCC1 (stereo not given) | nt | i | nt | i
CCOC(=O)C(C)N1C(=O)S/C(=C/c2cc(C)n(-c3ccccn3)c2C)C1=O (stereo not given) | 31 | i | 114 | i
O=c1c2cccnc2n(Cc2ccccc2F)c(=O)n1Cc1ccc(F)cc1 | nt | i | nt | i
O=C(NCCN1CCOCC1)c1ccc(Cl)c(S(=O)(=O)N2CCCC2)c1 | i | i | i | i
S=c1nc(-c2ccccc2)n(-c2ccccc2)[nH]1 | i | i | i | i
Cc1cccc(NC(=O)c2sc3cccc(Cl)c3c2Cl)c1 | nt | i | nt | i
CC(C)N1CCC(N2CCN(Cc3ccc(-c4ccc(Cl)cc4)o3)CC2CCO)CC1 (stereo not given) | i | i | i | 13µM
Cc1ccc2nc(N3C(=O)C(O)=C(C(=O)c4ccc(C)o4)C3c3ccco3)sc2c1 (stereo not given) | nt | i | nt | ?
